Experimental data published in PubChem BioAssay AID651965 (National Center for Advancing Translational Sciences (NCATS), 2013).
The whole screen tested about 340,000 compounds, of which about 6,400 (1.9%) were called active. Entries that show only a call come without a potency. Not shown: some 4% with an inconclusive outcome. Calls follow the shape of the dose curve; as a rule, active = well fitted falling curve with a large enough effect; inconclusive = small, poorly fitted or top-dose-only effect; inactive = no such curve, though single readings can be large or run the other way. Only a selection was taken, and actives are over-represented in it overall.
Also: the source files actives as falling curves though it sought activators and does not explain the sign; nearly all actives have a fitted effect of over 65% in size.
Potency is read from the fitted curve at half-maximal effect.

The molecules below were run against ATP-dependent Clp protease proteolytic subunit (Bacillus subtilis (strain 168)) (UniProt P80244) (assay: qHTS Assay for Activators of ClpP). Conditions: purified B. subtilis ClpP, FRET peptide cleavage, 20 min; series mostly up to 57.5 µM.
Sequence of ATP-dependent Clp protease proteolytic subunit (Bacillus subtilis (strain 168)) (P80244 whole entry, looked up): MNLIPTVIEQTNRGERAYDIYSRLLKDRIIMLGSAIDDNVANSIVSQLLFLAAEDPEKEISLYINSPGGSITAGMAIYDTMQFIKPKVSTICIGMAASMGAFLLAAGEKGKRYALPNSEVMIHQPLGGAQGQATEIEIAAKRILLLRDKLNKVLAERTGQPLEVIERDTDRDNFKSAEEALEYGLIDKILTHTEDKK
Description: The Clp protease proteolytic subunit (ClpP) is the core unit of the Clp complex belonging to the peptidase family S14 that hydrolyzes protein into small peptides in the presence of ATP and magnesium. It is ubiquitously expressed and is the major protease in bacteria. […] Unlike common antibiotics that simply interfere with the essential enzyme activity, ADEP binding activates the ClpP core in the absence of the regulatory Clp-ATPases leading to uncontrolled proteolysis and eventually cell death. Activators binding to the docking site on ClpP can also block formation of the ClpXP and ClpA/C-P holoenzyme complexes interfering with the normal biological functions of ClpP and thus have the potential to become new anti-microbials.
To identify activators of ClpP, a FRET based quenching reversal assay was developed using a purified B. subtilis ClpP and a decapeptide substrate (FRET-FV). The FRET-FV is tagged with a fluorescent molecule amino benzoic acid (donor) at the N-terminus and a nitrotyrosine quencher (acceptor) at the C-terminus. FRET-FV cleaves upon activation of ClpP with ADEP treatement and reverses the quenching effect of the nitrotyrosine causing an increase in fluorescence emission signal at 430nm. This assay was used to screen the Molecular Libraries Small Molecule Repository (MLSMR).
NIH Molecular Libraries Probe Production Centers Network [MLPCN]
NIH Chemical Genomics Center [NCGC]
Assay Submitter (PI): Michael Maurizi, National Cancer Institute
Two and a half microL/well of purified enzyme solution (final concentrations 10 microg/mL B. subtilis ClpP in 100 mM Tris/HCl pH8, 100 mM KCl, 0.05% low protease BSA, 2.5% glycerol, 0.01% Tween-20 buffer) was dispensed into 1536-well assay plates (Greiner, black solid, medium-binding plates) with Aurora Discovery BioRAPTR Flying Reagent Dispenser (FRD, Beckton-Dickenson). Compound solution (23 nL) was transferred to the assay plate using Kalypsys pin tool equipped with a 1536-pin tool. […] FRET signals at time 0 and after 20 min room temperature incubation were obtained using the PerkinElmer Envision plate reader with 320nm excitation and 430nm emission filters. Delta FRET value (Time 20 - Time 0) was calculated and normalized to the delta FRET value of positive control ADEP (5.8 microM final concentration) and negative control DMSO and no enzyme wells.
For `COc1ccc(-c2nc(CS(=O)CC(=O)N3CCC4(CC3)OCCO4)c(C)o2)cc1` (configuration not stated), the Potency was 31.6 µM (active). `COc1cc(Cn2c(N)c(C(=O)NCc3ccco3)c3nc4ccccc4nc32)cc(OC)c1OC` was tested, and the Potency was 28.2 µM (active). For `O=C(NCC1=C(c2ccc3ccccc3c2)C[C@@H]2CC[C@H]1N2Cc1ccco1)c1cccs1`, the Potency was “inactive”. In the case of `O=P(OC1=CCCCC1)(c1ccccc1)c1ccccc1`, the Potency is reported as “inactive”. In the case of `Cc1cccc(-n2c(C)nc3cc(C(=O)N4CCC5(CC4)OCCO5)ccc32)c1`, the Potency is reported as “inactive”. In the case of `COc1ccc(-n2nnnc2C(c2cccc3ccccc23)N2CCC(n3c(=O)[nH]c4ccccc43)CC2)cc1` (configuration not stated), the Potency is reported as “inactive”. For `O=c1c2ccccc2[nH]c(=S)n1-c1cccc(Cl)c1`, the Potency was “inactive”. With `O=C(O)/C=C/c1ccc2c(c1)OCO2` the Potency was “inactive”. `CCOc1ccc(-c2cc(C)n3nc(C(=O)Nc4ccc(C)c(C)c4)cc3n2)cc1` was tested, and the Potency was 3.55 µM (active). In the case of `Fc1ccc(C2N3CCCN23)cc1` (configuration not stated), the Potency is reported as 28.2 µM (active). With `CCN(CC)CCOC(=O)c1cc2cc(COC)ccc2o1` the Potency was 28.2 µM (active). In the case of `CN(C)C(=O)Oc1ccc(OCc2cccc[n+]2C)cc1`, the Potency is reported as “inactive”. With `CCOc1ccc(CNC(=O)c2cccc(Nc3nc4ccccc4n4nnnc34)c2)cc1OC` the Potency was “inactive”. With `COc1ccc(C2C=C(C)Oc3c2c(=O)oc2ccccc32)cc1OC` (configuration not stated) the Potency was “inactive”. `COc1cc(C(=O)N2Cc3ccc(Br)cc3-n3nncc3C2)cc(OC)c1OC` was tested, and the Potency was “inactive”. With `C[C@H]1CN([C@@H](C)CO)C(=O)CCCn2nncc2CO[C@H]1CN(C)C(=O)Oc1ccccc1` the Potency was “inactive”. In the case of `CSCCC(c1nnnn1C(C)(C)C)N1CCC(n2c(=O)[nH]c3ccccc32)CC1` (configuration not stated), the Potency is reported as “inactive”. In the case of `Cc1cc(OCc2cc(C(=O)O)oc2C)c2c3c(c(=O)oc2c1)CCCC3`, the Potency is reported as 28.2 µM (active). With `CCN1CCN(C(=O)Cc2coc3cc(C)cc(C)c23)CC1` the Potency was “inactive”. For `COc1ccc(NC(=O)N2CCC3(CC2)OCCO3)c(OC)c1`, the Potency was “inactive”. `ClCCN(CCCl)c1ccc(C=Nc2ccc(/C=C/c3ccnc4ccccc34)cc2)cc1` was tested, and the Potency was “inactive”. `COc1cc([C@@H]2c3cc4c(cc3[C@H](OC(C)=O)[C@H]3COC(=O)[C@H]23)OCO4)cc(OC)c1OC` was tested, and the Potency was “inactive”. In the case of `O=C(c1cc(S(=O)(=O)N2CCOCC2)ccc1F)N1CCC2(CC1)OCCO2`, the Potency is reported as “inactive”. For `CN1CCN(C(=S)SCC(=O)Nc2ccc(Cl)cc2C(=O)c2ccccc2)CC1`, the Potency was “inactive”. `CCOC(=O)[C@]12Cc3ccccc3[C@H]1N(C1CCCCC1)C(=O)c1cc(OC)ccc12` was tested, and the Potency was “inactive”. `O=C(c1ccccc1[N+](=O)[O-])N1CCC2(CC1)OCCO2` was tested, and the Potency was “inactive”. `COC(=O)C1=C(c2ccc(OCc3ccccc3)cc2)C[C@@H]2CC[C@H]1N2C(=O)NCc1ccc(Cl)cc1` was tested, and the Potency was “inactive”.
